# Data from the supplement of paper PMC11417369.
# Over roughly 25,000 sequences, “ln(normalized median fluorescence intensity)” has its median near 6.7; the highest 2% begin near 10. The entries come from a sample that favours the highest values as a whole.
# Test system: PfHDP1 homeodomain (GST-tagged)
# Test: gcPBM binding intensity (ln(normalized median fluorescence intensity)); higher = stronger DNA binding
# Procedure, shortened: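 The binding buffer was 1× PBS containing 1% milk, 0.2 mg/ml BSA, 0.5% salmon testes DNA and 0.03% Triton X-100. In it, GST-tagged P. falciparum DNA-binding domains expressed in E. coli were applied for 1 h to an Agilent 4 × 180k array of primer-extended double-stranded 36-bp intergenic genomic probes plus negative controls. Binding intensity, read with Alexa488 anti-GST antibody and a 488 nm scan, is the highest Masliner-normalised natural-log median intensity across replicate spots of either probe orientation.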
row,Sequence,gcPBM binding intensity (ln)
1,ATAATATTCGAGTGTGCACACAAACATACATATATA [CACACA_site3396],11.1
2,CATGCTTATATGTGCACACACAAAAGAAAAGAAAAA [CACACA_site1655],11
3,CAAAAGGATATGCACACACACACACGGATATTTATA [CACACA_site7099],10.1
4,ATAATATTATGTGTGAATATATCTTTAAAAAGGATA [GTGCAC_negctrl_site15],6.33
5,TAAAACTTATACAAATGTACAAATATATATATATAT [XGTACX_site4661],9.19
6,TTTTTTTTTAATCATGCACACTGTTAAAAGAATAAA [CACACA_site4817],8.29
7,AATGCTATCATTAATGCACACATTTAAAATTAATAT [CACACA_site3548],10
8,TTTTTTTTTTATTTTGCACACTTCTAATTTAGTTGT [CACACA_site3429],10.7
9,AAAAGGAAGATATATACACACATACAAATATTTATA [CACACA_site7093],6.71
10,CATATTTGTATATGCACACATAAATTTTTCCATTTC [CACACA_site3467],10.2
11,AAAATTATAAATCTTGCACACAAAAAAAATAATAAA [CACACA_site8771],8.27
12,TGCATAATTAAAAATGGTACACTGTATTTATAATAT [XGTACX_site1575],6.38
13,AAATAAAAATTAAAAAAATAGAAACGAATTGAATGC [TGCATGCA_negctrl_site365],6.69
14,AAAATTAACGAGTGCACACATATTTAGATAAAATAC [CACACA_site2936],11.3
15,TATATAACATATGGGACACACATGCAACTGTTATAT [CACACA_site3792],6.89
16,ACTACGTGTCAAAAATATTAATTACAAATGAATAAA [GTGCAC_negctrl_site248],6.08
17,GTTAACAAATAATGCACACAAATGGATAAAATTATA [CACACA_site3725],9.97
18,GTATATAATTTATGTGCACACACTCCTATTTTTAGC [CACACA_site49],11.1
19,TAGTTAACAAATAATGCACACAAATGGATAAAATTA [CACACA_site9240],10.6
20,TCACTTTTTATTAAATGTACATGCTTTCATTTTCAT [XGTACX_site8139],6.78
21,AGAATTAAAAACAGTTGTACAAAAAGTTGTATAAAT [XGTACX_site411],7.41
22,AGTGATTATTAATAATGTACATATCTATAAATATAT [XGTACX_site4734],6.43
23,TTCTCTATAAATGCTGCACACACATTTAATTATTTA [CACACA_site8828],8.06
24,AAATAATAAAAAAAATGTACACGTAAATATTATATT [XGTACX_site8125],6.99

row,Sequence,gcPBM binding intensity (ln)
1,TAAGGAAAAAATTATAGTACATAATAAATGTATATA [XGTACX_site8328],6.15
2,CATATATACAGTAACACACACAAAAAAATATGAATA [CACACA_site3996],6.91
3,ACAAAAAAAATAAGCACACATATATATATATATATA [CACACA_site816],9.27
4,CTACTTAATATTTGTACACACATATTTAACCTACTA [CACACA_site5725],7.02
5,AAAATCTAATATAATGCACACATAAAAAAAAAATCA [CACACA_site8871],10.4
6,ATGAAACAGTAACATTGTACTTTTACAAAAAAATAA [XGTACX_site806],6.25
7,CCACAAGTATATAGTAGTACAATTTTTTTCTCTTTA [XGTACX_site4403],6.12
8,ATATTTTATTTAATTACACACAATATTGCAATTTGT [CACACA_site669],8.74
9,ATGAAAAAAAGACATGCATGTAAATATAAATTGCTT [TGCATGCA_site504],6.68
10,TTTATTTATATAATTACACACATATATACACAAATG [CACACA_site8903],6.83
11,GAATGTCTAATTTTGATGCACACTTTTGTGCAATTA [CACACA_site2902],11.1
12,ATGGACTTTTATAGTTGTACATACTATGAGAACTTT [XGTACX_site2800],7.08
13,TTTATTTATTTAATTACACACGAACATATAACCATT [CACACA_site7952],6.8
14,ATGATAATTATTAAGGGTACATAAAAATATATCTAT [XGTACX_site8969],6.36
15,ATTATGCACCAACACACACACACACCCCTAAAAAAT [CACACA_site2568],11.5
16,TACGTAATAATATGCACACAAATAAACTTTATAAAT [CACACA_site3501],9.89
17,AAAATCATTCCAAAGACATGCATTTTGCAAATAAAA [TGCATGCA_site461],9.22
18,CATTTTTTTTTATAAATACACACGTACGGGTGCATA [CACACA_site1569],7.38
19,TTATAATTTAATAAATGTACATAAATAATATACATA [XGTACX_site7271],6.14
20,ATTAAAAAAAAAAAAAAAAAAAAAAAAAAAAAAAAA [CACACA_negctrl_site1060],6.3
21,ATATTAATAATATATACACACATAAGTATTGTATAT [CACACA_site4095],6.46
22,AGGAACAATATATTTGCACACAAAAAATATATATTT [CACACA_site3316],10.4
23,ATATATATATTTATATGTACATAATATAAAATTTCT [XGTACX_site3720],7.7
24,AAATAAAATAATAAAACATGCAAAAATAATGATTTA [TGCATGCA_site415],6.72
